Source: PubChem (National Center for Advancing Translational Sciences (NCATS))
BAZ2B block = inhibitors of human BAZ2B bromodomain. AlphaScreen BAZ2B-H3K14Ac peptide displacement. Potency, µM (top dose mostly 114 µM), for the others: at the highest dose activity change, negative = inhibition, usual class: inhibitors. 360,000 compounds, 4.4% hits. AID 504333; further: potency means the concentration at half of the fitted maximal effect; on the % scale 0 is the no-effect control and ±100 the full control effect; nearly all actives have a fitted effect of over 60% in size
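BAZ2B 50 nM plus b-H3(5-23)K14Ac 50 nM, PBS pH 7.4/0.01% Tween-20, 30 min RT; compound added (max 110 uM), 30 min RT; streptavidin donor/Ni-chelate acceptor beads 10 ug/mL final, 20 min dark; AlphaScreen read.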
G9a inh = inhibitors of human histone lysine methyltransferase G9a; 350,000 compounds, 8.8% hits; G9a H3K9 monomethylation, AlphaScreen, 2 h; Potency, µM (series often up to 102 µM), for the others: top-dose activity, negative = inhibition, hits mostly inhibitors; further: potency means the concentration at half of the fitted maximal effect; on the % scale 0 is the no-effect control and ±100 the full control effect; nearly all actives have a fitted effect of over 75% in size
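Enzyme 20 nM + cpd, 15 min RT; add b-H3K9 pep 500 nM / SAM 20 uM; 2 h RT; anti-H3K9me1 Ab 0.5 ug/mL + SA donor / anti-rabbit acceptor beads 20 ug/mL each, 10 min; AlphaScreen read.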
JMJD2A Tudor = inhibitors of human JMJD2A Tudor domain. O75164. AlphaScreen JMJD2A-Tudor / H3K4me3 peptide binding. Potency, µM (highest dose often 114 µM), for the others: top-dose activity change, negative = inhibition, hits mostly inhibitors. 390,000 compounds, 4.4% hits. AID 504339; further: potency means the concentration at half of the fitted maximal effect; on the % scale 0 is the no-effect control and ±100 the full control effect; nearly all actives have a fitted effect of over 50% in size
CtBP-E1A blk = inhibitors of CtBP/E1A interaction; AlphaScreen GST-E1A/His-CtBP binding, 1536-well; stronger effect = lower value; activity change, % (concentration not given with the values); 340,000 compounds, 0.49% hits; in the data active means activity change below about -65%; inconclusive means mostly about -30% to -63%; further: on the % scale 0 is the no-effect control and ±100 the full control effect
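Steps: dispense buffer (Tris pH 8.0, NaCl 300 mM, TCEP 1 mM, BSA, Tween 20); add 5X protein mix (GST-E1A, His-CtBP, 125 nM each); pin 23 nL compound; 2 h at 37 °C, dark; add 5X beads (50 ug/mL); 1 h; read.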
HP1b chromo inh = blocks HP1-beta chromodomain binding to methylated histone tails; 390,000 compounds, 0.56% hits; AID 540317; Potency, µM (doses to about 114 µM), inactives show at the top dose activity change, negative = inhibition, actives largely listed as inhibitors; P83916; AlphaScreen HP1-beta / biotin-H3K9me3 peptide binding; further: potency means the concentration at half of the fitted maximal effect; nearly all actives have a fitted effect of over 70% in size
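HP1-beta protein (50 nM final) preincubated 30 min at room temperature with biotinylated H3(1-18)K9me3 peptide (50 nM) in PBS pH 7.4, 0.01% Tween-20, then compound added for 30 min. AlphaScreen streptavidin donor/nickel chelate acceptor beads (10 ug/mL final), 30 min dark, luminescence read.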
Six1-Eya2 inh = Six1/Eya2 interaction inhibition | Q15475+O00167 | AlphaScreen GST-Six1/His-Eya2 binding, biochemical; stronger effect = lower value | activity change, % (no concentration beside the values) | 360,000 compounds, 0.56% hits | AID 651725; in the data active means activity change below about -65%; inconclusive means mostly about -30% to -63%; further: on the % scale 0 is the no-effect control and ±100 the full control effect
Target sequence (O00167 whole entry, looked up): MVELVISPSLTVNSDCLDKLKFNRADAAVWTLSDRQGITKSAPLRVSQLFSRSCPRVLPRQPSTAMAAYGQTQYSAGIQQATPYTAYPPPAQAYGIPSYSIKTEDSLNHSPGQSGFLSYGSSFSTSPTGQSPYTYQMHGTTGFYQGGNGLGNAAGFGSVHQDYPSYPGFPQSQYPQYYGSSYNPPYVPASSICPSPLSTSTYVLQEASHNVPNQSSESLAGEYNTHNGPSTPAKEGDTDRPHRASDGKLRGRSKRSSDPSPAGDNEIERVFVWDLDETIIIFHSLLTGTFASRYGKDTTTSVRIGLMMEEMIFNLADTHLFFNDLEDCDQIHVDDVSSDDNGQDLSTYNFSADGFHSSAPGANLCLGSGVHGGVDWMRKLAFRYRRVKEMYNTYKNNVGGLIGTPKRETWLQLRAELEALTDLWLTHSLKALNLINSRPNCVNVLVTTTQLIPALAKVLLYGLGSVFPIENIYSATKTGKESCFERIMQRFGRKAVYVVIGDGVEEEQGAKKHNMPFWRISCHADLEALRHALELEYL
Target sequence (Q15475 whole entry, looked up): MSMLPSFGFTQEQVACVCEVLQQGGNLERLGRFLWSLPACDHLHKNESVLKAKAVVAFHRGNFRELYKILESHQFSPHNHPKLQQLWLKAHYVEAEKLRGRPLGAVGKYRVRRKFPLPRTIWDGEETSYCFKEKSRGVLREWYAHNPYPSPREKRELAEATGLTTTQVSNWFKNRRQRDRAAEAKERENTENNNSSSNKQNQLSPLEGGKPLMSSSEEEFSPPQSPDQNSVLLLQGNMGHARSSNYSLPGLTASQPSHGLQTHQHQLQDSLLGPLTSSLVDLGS
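Homogeneous AlphaScreen proximity assay pairing GST-Six1 with His-tagged Eya2 (added as 5X mix: 250 nM and 500 nM) in 50 mM Tris pH 8.0, 300 mM NaCl, 1 mM TCEP. Glutathione donor and nickel acceptor beads; 1 h, 37 °C, dark.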
* hit, by the source's call; u = inconclusive; x = no result shown; [ ] = another dose, or the depositor's remark. Rows were chosen to be rich in hits. Some 10% of all compounds tested hit in one or more screens of this group. Unless noted, the call rests on the fitted dose curve; in most records, active means well fitted inhibition curve with a large enough effect; inconclusive means small, poorly fitted or top-dose-only effect; inactive means no such curve, though single readings can be large or run the other way.

SMILES	BAZ2B block	G9a inh	JMJD2A Tudor	CtBP-E1A blk	HP1b chromo inh	Six1-Eya2 inh
C#CCN1C(=O)S/C(=C\c2ccc(-c3ccc(C(=O)O)cc3C)o2)C1=O	50µM*	u	89µM*	0	-27%	-15
Cc1cc(Nc2cc(Cl)ccc2C)n2nc(Cc3ccccc3)nc2n1	-19%	2%[59 µM]	-21%	x	35%	x
COc1ccc2c(CNCc3ccco3)c(C(=O)O)n(Cc3ccc(F)cc3Cl)c2c1	u	-14%[59 µM]	-25%	x	13%	x
O=C(CSc1cccc[n+]1[O-])Nc1ccc(N2CCOCC2)cc1	-21%	56µM*	x	x	x	x
O=C(O)c1cc2c(cn1)[nH]c1ccccc12	4µM*	23%	7.1µM*	-93*	17%	-79*
COc1cc(CNc2ccc3c(c2)CCC3)cc(OC)c1O	40µM*	u	4µM*	-5	32µM*	-6
Cc1ccc(NC(=O)C(=O)NCc2ccc(/C=C(/C#N)C(=O)NCc3cccnc3)o2)cc1C	-26%	6%	-9%	-2	24%	2
O=C1C(Cl)=C(Nc2ccc(O)cc2)C(=O)c2ccccc21	u	11µM*	u	-16	u	0
CC1C(=O)NN=C1C(=O)N/N=C/c1cccs1 (stereo unspecified)	x	-34%	u	x	17%	-5
O=C(COC(=O)/C=C/c1ccco1)Nc1ncc(Cl)cc1Cl	50µM*	u	u	x	-9%	-7
CCC(NC(=O)Nc1ccc(OC)c(OC)c1)c1c(-n2cccc2)sc2c1CCN(C)C2 (stereo unspecified)	50µM*	u	u	x	u	x
CCN(CCNC(=O)C1CCC(=O)N1Cc1ccc(C)cc1)c1ccccc1 (stereo unspecified)	-24%	50µM*	4%	x	28%	5
COc1ccc(Cl)cc1NC(=O)CN(C)C(=O)c1ccc(N2CCCCC2)c([N+](=O)[O-])c1	u	7.9µM*	u	2	u	u
Cc1cc2c(cc3c(SCc4ccc(Cl)cc4)nnc(C)n32)o1	28µM*	4.5µM*	u	x	-14%	x
COc1ccc(-c2cc3ccccc3n2CC(O)CNCCO)cc1 (stereo unspecified)	50µM*	35µM*	5µM*	-7	u	-9
Cc1cc(SCC(=O)N/N=C/c2ccc(O)cc2O)nc2ccccc12	-30%	7%	u	u	13%	u
CC(=O)c1ccc(N=C2C(=O)Nc3ccccc32)cc1	2%	u	-14%	6	40%	7
Cc1ccc(-c2nc3c(c(SCC(=O)Nc4cccc(C(=O)O)c4)n2)Cc2cccc(C)c2O3)cc1	7.1µM*	10µM*	3.2µM*	x	u	x
COc1ccc(-n2nc(C(=O)NCC(=O)Nc3ccccn3)c3ccccc3c2=O)cc1Cl	u	3%[0.0925 µM]	32µM*	3	83%	4
COC(=O)c1ccc(N=Nc2ccccc2)cc1	13µM*	40µM*	u	-28	u	-23
COc1ccc(Cl)cc1NC(=O)CN(C)C(=O)C1CCN(C(=O)Nc2ccccc2)CC1	8%	6%[59 µM]	-21%	3	14%	4
Cc1ccc(C)c(SCC(=O)Nc2oc(C)c3c(C)n[nH]c(=O)c23)c1	-9%	40µM*	-16%	-2	14%	1
O=C(O)/C(CC(=O)c1ccc(Cl)cc1)=N/Nc1ccc([N+](=O)[O-])cc1[N+](=O)[O-]	40µM*	-4%[2.33 µM]	40µM*	-16	-38%	u
COc1cccc(NS(=O)(=O)c2ccc3[nH]cc(C(=O)NC(C)c4ccccc4)c(=O)c3c2)c1 (stereo unspecified)	x	-51%[59 µM]	u	x	-2%	x
S=C(NCCCCc1ccccc1)NCc1ccccc1	-22%	55%	-10%	-13	46%	4
SMILES	BAZ2B block	G9a inh	JMJD2A Tudor	CtBP-E1A blk	HP1b chromo inh	Six1-Eya2 inh
c1ccc(N=NN2CCOCC2)cc1	x	x	x	1	x	2
CC1(C)COC(Cc2ccccc2)=N1	x	x	x	1	x	8
Cn1c2c(c(=O)n(C)c1=O)C(c1ccccc1Cl)C(C#N)=C(N)O2 (stereo unspecified)	-23%	25µM*	2%	10	61%	2
COC(=O)c1ccc(COc2ccc(/C=N/Nc3cccc(C(=O)O)c3)cc2)cc1	u	8.9µM*	56µM*	-8	u	-17
COc1ccc(CNC(=O)c2sc3nc4n(c(=O)c3c2C)CCCC4)cc1	45µM*	14µM*	89µM*	x	56%	x
COc1ccc(C(CCN2CCCC(C)C2)c2c(O)cc(OC)cc2OC)cc1 (stereo unspecified)	x	x	-34%	x	-2%	x
CCOC(=O)c1nc(NCc2ccccc2)sc1C	u	3.5µM*	79µM*	-6	u	-8
CC(=O)Nc1ccc(/C=C/C(=O)c2ccc(-n3nncc3-c3ccccc3)cc2)cc1	x	x	-33%[57.1 µM]	x	-8%[57 µM]	x
CCN(CCC(=O)Nc1cc(OC)cc(OC)c1)Cc1ccccc1	10%	45µM*	-11%[57.1 µM]	-3	30%	-1
CC1CCCCN1S(=O)(=O)c1ccc(C(=O)Nc2nnc(C3CC3)o2)cc1 (stereo unspecified)	50µM*	-1%	-33%	u	43%	-15
COc1ccc(C(=O)n2nc(-c3cccnc3)nc2NCc2ccccc2)cc1OC	-10%	3%[59 µM]	-2%	x	35%	x
COc1cccc(NC(=O)Cn2c(=O)n(CCCCC(=O)NCc3ccc4c(c3)OCO4)c(=O)c3ccccc32)c1	3%	2%[59 µM]	-2%	x	45%	x
C=CCNc1nc(NCc2ccc(N(C)C)cc2)c2sc(-c3ccccc3)cc2n1	x	x	x	-77*	x	-73*
CC(C)CC(=O)N(Cc1ccccc1)S(=O)(=O)c1ccc2c(c1)oc(=O)n2C	23%	14%[59 µM]	-2%	x	77%	x
COc1cccc(CNC(=O)c2nn(-c3ccc(C)cc3)c(=O)c3c2c2ccccc2n3C)c1	x	10%[59 µM]	-6%	x	25%	x
Cc1ccc(C2c3[nH]c4ccccc4c3CCN2C(=O)c2ccccc2Br)cc1 (stereo unspecified)	u	-47%[59 µM]	u	x	1%[57 µM]	x
CCOC(=O)c1c(C)c(-c2ccccc2)n(CC(=O)NCc2cccc(OC)c2)c1C	0%	1%[59 µM]	7%	x	23%	x
COc1ccccc1N=Nc1nc(-c2ccccc2)c(-c2ccccc2)[nH]1	10µM*	u	7.1µM*	13	-71%	u
CCN(CC)c1ccc(C(=O)NNC(=O)CCNC(=O)c2ccccc2)cc1	11%	-6%[12.7 µM]	-8%	5	32%	-3
COc1ccccc1N1CCN(CCCCN2C(=O)CCC2=O)CC1	x	-9%[59 µM]	x	x	x	x
COc1cccc(CN2CCC(C)(Oc3cccc(Cl)c3)C2)c1OC (stereo unspecified)	x	x	x	-1	x	5
